# Measured values published in PubChem BioAssay AID504444 (National Center for Advancing Translational Sciences (NCATS), 2011).
# The whole screen tested about 360,000 compounds, of which about 7,500 (2.1%) were called active. Inconclusive results (about 20%) are left out. Calls follow the shape of the dose curve; as a rule, active = well fitted inhibition curve with a large enough effect; inconclusive = small, poorly fitted or top-dose-only effect, or effect the other way; inactive = flat fitted curve, though single readings scatter. What follows is part of a selection rich in actives, with near analogues and random picks from the rest.
# Experiment: Nrf2 qHTS screen for inhibitors; also: nearly all actives have a fitted effect of over 60% in size
# Settings: A549 ARE-Fluc reporter, luciferase luminescence, 18-24 h; series mostly up to 46 µM; activity change, negative = inhibition: at the top concentration
# Summary of the method: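 Quantitative HTS in A549 cells stably bearing an antioxidant response element-firefly luciferase construct. Inhibition of Nrf2-driven transcription was scored by luminescence after 18-24 h of compound exposure at 37 °C.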
# % is scaled to controls: 0 for no effect and ±100 for the full control effect; potency is read from the fitted curve at half-maximal effect.
SMILES,Potency,"activity change, negative = inhibition"
CC(=O)c1c(C)[nH]c(C(=O)OCC(=O)Nc2c(C)cccc2C)c1C,13 µM (active),–
COC(=O)c1ccc(CNC(=O)Cn2cc(C)c(=O)[nH]c2=O)cc1,–,-7.9% (inactive)
Cc1cccc(C(=O)N2c3nc(-c4ccco4)nn3C3(CCCCC3)[C@@H]3CCCC[C@@H]32)c1,–,-10.5% (inactive)
CC(=O)OC1=C(C(C)=O)N(Cc2ccccc2)S(=O)(=O)c2ccccc21,–,-4.38% (inactive)
O/N=C(\C[n+]1ccccc1)c1ccc(Br)cc1,3.66 µM (active),–
COCCCNC(=O)/C=C/c1ccc(OCc2c(F)cccc2Cl)cc1,–,-21% (inactive)
CCOC(=O)c1cnc(-n2nc(C)cc2C)nc1NNc1cc(C)nc(-c2ccccc2)n1,4.11 µM (active),–
CC(C)NC(=O)Nc1cccc2c1O[C@H](CN(C)S(=O)(=O)c1cccs1)[C@@H](C)CN([C@H](C)CO)C2=O,–,4.9% (inactive)
COc1ccccc1-c1noc(CSc2nnc(-c3ccccc3)n2-c2ccc(C)c(C)c2)n1,–,-2.74% (inactive)
Cc1ccc(C)c(N2CCN(C(=O)Cn3nc(C)c4sc5ccccc5c4c3=O)CC2)c1,–,-25.7% (inactive)
CC(=O)N1c2ccc(S(=O)(=O)N3CCC(C(=O)N4CCN(c5ccccc5)CC4)CC3)cc2CC1C (stereo not drawn),–,-2.49% (inactive)
O=C(CSc1nnc(-c2ccccc2F)o1)Nc1cccc(C(F)(F)F)c1,–,9.58% (inactive)
CCC(=O)N1CCc2cc(Br)cc(S(=O)(=O)CCC(=O)NCCc3ccc(OC)c(OC)c3)c21,–,5.45% [at 9.27 µM] (inactive)
Cc1ccc(NC(=O)C(C)Sc2nnc(C3CC3)n2C2CC2)cc1S(=O)(=O)N1CCOCC1 (stereo not drawn),–,-20.8% (inactive)
OC(COc1ccccc1)CN1CCN(c2cccc(Cl)c2)CC1 (stereo not drawn),–,5.04% (inactive)
Cc1ccc(S(=O)(=O)c2nc(-c3cccs3)oc2NCc2cccnc2)cc1,–,1.51% (inactive)
CN(C)Cc1cn(-c2ccccc2)nc1-c1ccccc1,–,-3.78% (inactive)
COc1ccccc1C(=O)Nc1c(C(=O)Nc2ccc(C)cc2)oc2ccccc12,–,11.1% (inactive)
Cc1ccc(S(=O)(=O)N2CCN(C(=O)c3cccs3)CC2)cc1,–,3.88% (inactive)
CCN(C[C@H]1N[C@@](Cc2ccccc2)(C(=O)OC)[C@H]2C(=O)N(Cc3ccccc3)C(=O)[C@@H]12)C(=O)c1ccc(C)cc1,–,-0.16% (inactive)
Cc1cc(C(=O)OCC(=O)N2C(C)CCCC2C)c2ccccc2n1 (stereo not drawn),18.4 µM (active),–
Cc1ccccc1-c1cc(C(=O)NCC2CC2)n(CC2CC(c3cccnc3)=NO2)n1 (stereo not drawn),–,-9.82% (inactive)
COc1ccc(C)cc1Nc1nc2ccccc2c2nnc(C)n12,–,18.3% (inactive)
Cn1c(=O)c2c(-c3ccccc3Br)n(Cc3ccccc3)cc2n(C)c1=O,–,-16.6% (inactive)
CCc1ccc(CN(C)C(=O)CCc2nnc(-c3ccc(-c4ccccc4)cc3)o2)nc1,18.4 µM (active),–
COc1ccc(Cn2c(=O)sc3ccccc32)cc1OC,25.9 µM (active),–
O=C(/C=C/c1ccccc1)N/C(=C/c1ccccc1)C(=O)Nc1ccccc1O,–,17.7% (inactive)
